Data from PubChem BioAssay AID1852 (Sanford-Burnham Center for Chemical Genomics, 2009).
Screen size: about 2,500 compounds; about 1,100 (44%) were called active. The set was probably picked from earlier hits. This is one part of the list. A number with no mark means an inactive call.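 Rule for the calls: active = inhibition above 50% at 4 µM in the single-point screen; inactive = inhibition of 50% or less.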

Experiment: blockers of TNF-a NF-kB luciferase induction – cell-based, HEK293T NF-kB-Luc, luminescence, selectivity assay for NOD1/NOD2 signaling inhibitor project, primary screen (AID 1852)
Settings: TNF-a induced, 14 h, at 4 µM, active compounds read high

Row | Structure (SMILES) | inhibition
1 | CC1=C(C(=O)OCc2ccc3c(c2)OCO3)C(c2ccc(F)cc2)NC(=O)N1 (configuration not stated) | 104% (active)
2 | O=C(Nc1cc(Cl)ccc1-n1cncn1)c1ccc([N+](=O)[O-])s1 | 34.3%
3 | COc1ccc(OCc2cc(C(=O)N3CCC(c4ccccc4)CC3)no2)c(Cl)c1 | -96.3%
4 | COc1ccc(-c2csc3nc(-c4ccccc4)oc(=O)c23)cc1OC | -3.3%
5 | CCc1ccc(NC(=O)c2cnc(N3CCN(c4ccccn4)CC3)c3ccccc23)cc1 | 78.3% (active)
6 | O=C(N/N=C\c1c(O)ccc2ccccc12)c1cncc(Br)c1 | 54.9% (active)
7 | Cc1oc(-c2ccc(Cl)cc2)nc1CSCC(=O)NC1CCN(Cc2ccccc2)CC1 | 47.1%
8 | CCN1C/C(=C/c2ccc(OC)c(O)c2)C(=O)/C(=C/c2ccc(OC)c(O)c2)C1 | 101% (active)
9 | Cc1nc(N2CCN(c3ccccn3)CC2)c2c(C)c(C(=O)Nc3ccccc3F)sc2n1 | 4.6%
10 | COc1ccc(-c2cc(C)no2)cc1S(=O)(=O)N1CCN(c2ccc([N+](=O)[O-])cc2)CC1 | 44.5%
11 | O=C(OCn1ncc(Br)c(Br)c1=O)c1c(F)cccc1F | 82.5% (active)
12 | c1csc(C2=Nn3c(nnc3-c3ccncc3)SC2)c1 | 90.9% (active)
13 | CCS(=O)(=O)C1=NN2C(=N)/C(=C\c3ccc(OCCOc4cccc(OC)c4)c(OC)c3)C(=O)N=C2S1 | -32.8%
14 | COc1ccc(CCNc2ncnc3sccc23)cc1OC | 60.1% (active)
15 | COCCNC(=S)N(CCc1c(C)[nH]c2ccc(C)cc12)Cc1cc(OC)c(OC)c(OC)c1 | 19.3%
16 | O=C(Nc1ccc(-c2cn3ccsc3n2)cc1)c1ccc(F)c(S(=O)(=O)N2CCOCC2)c1 | 30.4%
17 | CC1=C(CO)C(=O)OC([C@@H](C)C2CC[C@H]3C4C[C@H]5O[C@]56[C@@H](O)C=CC(=O)[C@]6(C)C4CC[C@]23C)C1 (some centres not stated) | 89.9% (active)
18 | O=C1NC(=O)/C(=C/c2ccccc2Oc2ccc(Cl)cc2)S1 | -26.6%
19 | Cc1ccc(NC(=O)CN(c2ccc(Cl)cc2)S(=O)(=O)c2cc([N+](=O)[O-])ccc2Cl)c(C)c1 | -17.7%
20 | Cc1nn(C(C)(C)C)c(C)c1/C=N/OC(=O)Nc1ccc(Cl)c(Cl)c1 | 94% (active)
21 | COc1ccccc1NS(=O)(=O)c1cccc(NC(=O)Nc2ccc(Cl)cc2)c1 | 46.4%
22 | COc1ccc(C(=O)NC2CCCc3c2cnn3-c2ccccc2F)cc1OC (configuration not stated) | 33.4%
